In PubChem BioAssay (NCATS):
Calls of active or inactive are those of the source. Calls follow the shape of the dose curve; as a rule, active = well fitted curve in the direction sought with a large enough effect; inconclusive = small, poorly fitted or top-dose-only effect, or another doubt; inactive = no such curve, though single readings can be large or run the other way.

molecular target: Alpha-galactosidase (Coffea arabica) (UniProt Q42656); assay: Counterscreen for Glucocerebrosidase Inhibitors: qHTS Assay for Coffee Bean alpha-Galactosidase at pH 4.5 (AID 957); conditions: purified coffee bean alpha-galactosidase, fluorogenic substrate; series mostly up to 76.9 µM
Sequence (Q42656 whole entry, looked up): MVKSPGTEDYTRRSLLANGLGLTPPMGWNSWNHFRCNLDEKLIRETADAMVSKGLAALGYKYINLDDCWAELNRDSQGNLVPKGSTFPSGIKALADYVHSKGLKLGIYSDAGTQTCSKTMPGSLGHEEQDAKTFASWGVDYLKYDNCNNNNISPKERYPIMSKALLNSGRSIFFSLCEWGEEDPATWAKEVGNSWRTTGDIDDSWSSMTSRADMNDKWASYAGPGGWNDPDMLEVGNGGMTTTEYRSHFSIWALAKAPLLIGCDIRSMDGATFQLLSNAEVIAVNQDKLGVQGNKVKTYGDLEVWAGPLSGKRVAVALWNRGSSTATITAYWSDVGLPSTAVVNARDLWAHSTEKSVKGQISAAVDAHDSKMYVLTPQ
Outline: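 Enzyme is added first (2 nM final), then compounds titrated from 0.7 nM to 77 uM, then 80 uM 4-methylumbelliferyl alpha-D-galactopyranoside; after 20 min at room temperature a pH 10 NaOH/glycine stop precedes fluorescence reading at 365/440 nm.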

Structure (SMILES) | outcome
CN1Cc2c(N)cccc2[C@H](c2ccccc2)C1 | inactive
CNc1ncnc2c1ncn2[C@H]1C[C@@H](OP(=O)(O)O)[C@H](COP(=O)(O)O)O1 | inactive
CN(C)CC[C@@H](c1ccccc1)c1ccccn1 | inactive
OC[C@H]1O[C@@H](n2cnc3c(NCCc4ccccc4)ncnc32)[C@H](O)[C@H]1O | inactive
COc1cc(=O)n(C)c2c(OC[C@@H](O)C(C)(C)O)cccc12 | inactive
O=c1ccn([C@@H]2O[C@@H](COP(=O)(O)OP(=O)(O)O)[C@H](O)[C@@H]2O)c(=O)[nH]1 | inactive
Nc1nc(Nc2ccccc2)nc2c1ncn2[C@@H]1O[C@@H](CO)[C@H](O)[C@@H]1O | inactive
C=C1C(=O)O[C@@H]2[C@@H]1CC/C(C)=C\CC[C@@]1(C)O[C@H]21 | inactive
Nc1ncnc2c1nc(Br)n2[C@@H]1O[C@H]2COP(=O)(O)O[C@@H]2[C@H]1O | inactive
Nc1nc(SCc2ccc([N+](=O)[O-])cc2)c2ncn([C@@H]3O[C@@H](CO)[C@@H](O)[C@H]3O)c2n1 | inactive
C[C@@]12CCC(=O)C=C1CC[C@@H]1[C@@H]2[C@H](O)C[C@]2(C)[C@@H]1CC[C@]2(O)C(=O)COC(=O)CCC(=O)O | inactive
O=C(NCCNC[C@@H](O)COc1ccc(O)cc1)N1CCOCC1 | inactive
O=C(O)[C@H]1CCCN(CCC=C(c2ccccc2)c2ccccc2)C1 | inactive
CCCCCCCCCCCCCCCC(=O)NC[C@@H](COP(=O)([O-])OCC[N+](C)(C)C)OCC | inactive
CNCC[C@H](Oc1ccccc1OC)c1ccccc1 | inactive
C[C@@](N)(Cc1ccc(O)c(O)c1)C(=O)O | inactive
